Experimental findings from PubChem BioAssay (NCATS) are described below.

Records with an inconclusive call do not appear. A call without a number means that no potency is given here. Unmarked numbers belong to inactive results. The source made the active and inactive calls. The call rests on the fitted dose curve; in most records, active means well fitted inhibition curve with a large enough effect; inconclusive means small, poorly fitted or top-dose-only effect; inactive means flat fitted curve, though single readings scatter.

The test has as its target Aldehyde dehydrogenase, mitochondrial (Homo sapiens) (UniProt P05091). In words: qHTS for Inhibitors of the Aldehyde Dehydrogenase Family (ALDH2) Primary screen (AID 2061308). Further: nearly all actives have a fitted effect of over 55% in size. The settings on record: ALDH2 enzyme inhibition qHTS, 1536-well; series mostly up to 56 µM. For orientation: qHTS replaces the single test concentration by a dilution series.
Turning to `COc1cc(O)cc(/C=C/c2cccc(O)c2)c1`, the Potency entry is “inactive”.
The same measure, in the same setting: with `NC1CCC(Nc2cc(-c3cccc(NCc4cccc(F)c4)n3)c(Cl)cn2)CC1` (centres undefined) the entry was “inactive”.
For `COc1ccccc1NC(=O)OCC1CCN(C(=O)OC(C)(C)C)CC1`, the Potency entry is “inactive”.
The same measure, in the same setting: with `Cc1c(O)cc2c(c1O)COC1(O)CCCOC21` (centres undefined) the entry was “inactive”; with `CC1CCN(C(=O)CC#N)CC1N(C)c1ncnc2[nH]ccc12` (centres undefined), “inactive”; with `CC1=C2C(=O)C=C(CO)C2[C@H]2OC(=O)[C@H](C)[C@@H]2[C@@H](OC(=O)Cc2ccc(O)cc2)C1` (some centres undefined), “inactive”.
The same measure, in the same setting: with `CC(=O)O[C@@H]1CC2C(C)(C)C(=O)C=C[C@]2(C)C2CC[C@]3(C)C(=CC(=O)[C@@H]3c3ccoc3)[C@@]21C` (some centres undefined) the entry was “inactive”; with `CC1=CC(=O)CC(C)(C)[C@@]1(O)/C=C/C(C)O[C@@H]1O[C@H](CO)[C@@H](O)[C@H](O)[C@H]1O` (some centres undefined), “inactive”.
As to `C/C=C(/C)C(=O)OC1C=C2C3C(C)C(C)C(OC(=O)C(C)C(C)O)CC3(C)CCC2(C)C2(C)CC(OC(C)=O)C3C(C)(C)C(O)C(=O)CC3(C)C12` (centres undefined), the Potency entry is “inactive”.
The same measure, in the same setting: with `Nc1nc2c(nc(Br)n2[C@@H]2O[C@@H]3COP(=O)(O)O[C@H]3[C@H]2O)c(=O)[nH]1` the entry was “inactive”.
As to `C[C@@H]1O[C@@H](O[C@H]2[C@H](O)[C@@H](O[C@@H]3O[C@H](CO)[C@@H](O)[C@H](O[C@@H]4O[C@H](CO)[C@@H](O)[C@H](O)[C@H]4O)[C@H]3O)[C@H](O[C@H]3CC[C@@]4(C)C(=CC[C@@H]5C4CC[C@@]4(C)C5C[C@@H]5OC6(CC[C@@](C)(CO[C@@H]7O[C@H](CO)[C@@H](O)[C@H](O)[C@H]7O)O6)[C@@H](C)[C@@H]54)C3)O[C@@H]2CO)[C@H](O)[C@H](O)[C@H]1OC1OC(CO)C(O)C(O)C1O` (some centres undefined), the activity change, negative = inhibition is -9.01% [at 11.2 µM].
Turning to `Cc1cc(C(N)=O)ccc1-n1c(CCC(=O)O)ccc1-c1ccc(-n2ccnc2)cc1`, the Potency result was “inactive”.
Still for that read-out and setting: with `O=C(O)Cc1cn([C@@H]2O[C@H](CO)[C@@H](O)[C@H](O)[C@H]2O[C@@H]2O[C@H](CO)[C@@H](O)[C@H](O)[C@H]2O)c2ccccc12` the entry was “inactive”.
Turning to `CC1(C)CC[C@]2(C(=O)O[C@@H]3O[C@H](CO)[C@@H](O)[C@H](O)[C@H]3O)CC[C@]3(C)C(=CCC4[C@@]5(C)C[C@@H](O)[C@H](O)[C@@](C)(CO)C5CC[C@]43C)C2C1` (some centres undefined), the Potency entry is “inactive”.
On the same count and under the same terms, with `C=C1C(=O)OC2CC(COC(=O)C(C)C)=C(C(C)CCCOC(C)=O)[C@@H](OC(C)=O)C12` (some centres undefined) the entry was “inactive”; with `C=C1[C@H](OC(C)=O)[C@H]2[C@@H](OC(=O)c3ccccc3)[C@@H](C)C[C@]2(O)[C@@H](OC(C)=O)[C@H](C)/C=C/C(C)(C)C(=O)[C@H](OC(C)=O)[C@H]1OC(C)=O`, “inactive”.
Still for that read-out and setting: with `C[C@@]12CC3(S(=O)(=O)O)OC(O1)[C@]1(COC(=O)c4ccccc4)[C@H]3C[C@]21O[C@@H]1O[C@H](CO)[C@@H](O)[C@H](O)[C@H]1O` the entry was “inactive”; with `COc1cc(/C=C2\CC[C@H]3COC[C@@H](c4cc(F)c(F)c(F)c4)N3C2=O)ccc1-n1cnc(C)c1`, “inactive”.
Regarding `CC(=O)O[C@@H]1[C@H](O[C@@H]2OC[C@](O)(CO)[C@H]2O)[C@@H](O[C@@H]2O[C@@H](C)[C@H](O)[C@@H](O[C@@H]3O[C@H](CO)[C@@H](O)[C@H](O)[C@H]3O)[C@H]2O)[C@H](OC(=O)[C@]23CCC(C)(C)C[C@H]2C2=CCC4[C@@]5(C)C[C@H](O)[C@H](O[C@@H]6O[C@H](C(=O)O)[C@@H](O)[C@H](O)[C@H]6O)[C@@](C)(C(=O)O)C5CC[C@@]4(C)[C@]2(C)CC3)O[C@@H]1C` (some centres undefined), the activity change, negative = inhibition was 3.67% [at 11.2 µM].
`C1=Cc2ccccc2C(=C2CCN(CCCCc3nn[nH]n3)CC2)c2ccccc21`: the Potency result is “inactive”.
On the same count and under the same terms, with `CC(C)=CCCC1(C)Oc2cc3c(c4c2C2C(O4)C(C)(O)CCC21)CN(C(CCC(=O)O)C(=O)O)C3=O` (centres undefined) the entry was “inactive”; with `COc1cc2c(cc1OC)CC(=O)N(CCCNC[C@H]1Cc3cc(OC)c(OC)cc31)CC2`, “inactive”.
As to `COC(=O)[C@]1(C)CCC[C@@]2(C)[C@@H]3CC[C@@H]4C[C@@]3(CC[C@@H]21)C[C@H]4C(=O)O`, the Potency result was “inactive”.
The same measure, in the same setting: with `CC1(C)CC[C@]2(C(=O)O[C@@H]3O[C@H](CO[C@@H]4O[C@H](CO)[C@@H](O)[C@H](O)[C@H]4O)[C@@H](O)[C@H](O[C@@H]4O[C@H](CO)[C@@H](O)[C@H](O)[C@H]4O)[C@H]3O)CC[C@]3(C)C(=CCC4[C@@]5(C)CC[C@H](O[C@@H]6OC[C@@H](O)[C@H](O)[C@H]6O)[C@@](C)(C(=O)O)C5CC[C@]43C)[C@@H]2C1` (some centres undefined) the entry was “inactive”.
